# The panel holds about 83,000 compounds, 20% with a hit somewhere; the sample as a whole holds those more often.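 Results are percent growth after 48 hours of single-concentration exposure. 100 means growth as in untreated cells, lower positive values show inhibition; negative values down to -100 show cell death.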 Unmarked numbers belong to inactive results. Activity calls are given as the source filed them. Rule for the calls: active = growth percent below 10; inactive = the rest.
# Assays:
# Assay in all cases: NCI-60 one-dose screen, 48 h (100 = growth as untreated, 0 = no growth, -100 = all killed)
# Details in all cases: 10 µM unless noted
# SK-MEL-2 melanoma = system: SK-MEL-2 melanoma
# EKVX NSCLC = system: EKVX NSCLC
# SN12C renal = system: SN12C renal
# UO-31 renal = system: UO-31 renal
# TK-10 renal = system: TK-10 renal
# ACHN renal = system: ACHN renal
# CAKI-1 renal = system: CAKI-1 renal
# A498 renal = system: A498 renal
# CCRF-CEM leukemia = system: CCRF-CEM leukemia
# MOLT-4 leukemia = system: MOLT-4 leukemia
SMILES,growth (SK-MEL-2 melanoma),growth (EKVX NSCLC),growth (SN12C renal),growth (UO-31 renal),growth (TK-10 renal),growth (ACHN renal),growth (CAKI-1 renal),growth (A498 renal),growth (CCRF-CEM leukemia),growth (MOLT-4 leukemia)
O=C(Nc1ccc(Cl)cc1)C1=NCCCCN1,97.7%,80%,94.5%,55.4%,90%,59.1%,53.8%,98.6%,89.2%,95.4%
CCOc1cc(\C=N/N=C(N)/C(N)=N\N=C/c2ccc(O)c(OCC)c2)ccc1O,126%,106%,101%,88.7%,127%,96.5%,94.5%,106%,49.7%,59.2%
C=C1C(=O)O[C@H]2[C@H]1CC/C(CNC(=O)/C=C/c1cc(OC)c(OC)c(OC)c1)=C\CC[C@@]1(C)O[C@@H]21,3.52% (active),25.3%,28.1%,-38.2% (active),-86.5% (active),-79.6% (active),33.9%,-9.24% (active),-10.6% (active),-26.6% (active)
CCOC(=O)c1c2c(n3ccc(NC(=O)CCN4CCCC4)cc13)C(=O)c1ncccc1C2=O,93.9%,-49.2% (active),-63.5% (active),16.9%,-92.2% (active),13.6%,9.9% (active),46.3%,-36.4% (active),-23% (active)
CCOC(=O)c1c(Nc2nc3ccccc3s2)sc2c1CCC(=O)C2,103%,42.8%,36.8%,52.7%,29.1%,29.9%,42.8%,59.1%,16.9%,20.8%
Cc1cc2c(c(C)n1)CN(C(=O)Nc1nc(-c3cncs3)ccc1N)C2,81%,97.3%,105%,92%,62.7%,106%,76.8%,96%,107%,107%
CN(C)CC1C(=O)O[C@H]2[C@H]1CC/C(COC(=O)NCc1ccc(Cn3c(=O)sn(CCCI)c3=O)cc1)=C\CC[C@@]1(C)O[C@@H]21 (stereo not given in full),63.3%,89.7%,18.9%,1.41% (active),-63.3% (active),-48.8% (active),-63.8% (active),105%,-10.1% (active),-1.36% (active)
CC(C)(C)n1cc(-c2ccnc(NCCNS(=O)(=O)c3ccc(C(F)(F)F)cc3)c2)c(-c2ccccc2)n1,105%,73.9%,86%,58.9%,104%,102%,90.6%,61.7%,74.6%,72.2%
CN1CCN(Cc2ccc(NC(=O)c3cncc(C#Cc4c(N)ncc5ccccc45)c3)cc2C(F)(F)F)CC1,-79.2% (active),-34.8% (active),-97.4% (active),-78.8% (active),-97.6% (active),-91.5% (active),-66.2% (active),-63.2% (active),-7.03% (active),-41.3% (active)
COc1cc(/C=C/C(=O)c2ccc(-n3cc(CN4CCN(c5cc6c(cc5F)c(=O)c(C(=O)O)cn6C5CC5)CC4)nn3)cc2)cc(OC)c1OC,102%,80.8%,58.8%,65.4%,97.8%,93.4%,68.7%,34.9%,34.6%,80.4%
CCN(CC)c1ccc(/C=N/NC(=O)c2ccccc2Nc2ccnc(C(F)(F)F)c2)c(O)c1,94.1%,30.5%,22.2%,16%,33.3%,11.9%,56.9%,47.8%,14.5%,59.6%
Cn1cc(-c2csc(-c3cn(C)c4ccc(F)cc34)n2)c2cnccc21,88.9%,-13.1% (active),-29.9% (active),-69.7% (active),-20.2% (active),-89.6% (active),-43.9% (active),78.3%,-11.6% (active),-36.1% (active)
Cc1[nH]c(C(=O)Nc2ccc(C(N)=O)cc2OC(C)C)c(Cl)c1Cl,100%,86.3%,99.9%,74.4%,117%,97.2%,105%,84.3%,92.5%,89.2%
CCOC(=O)c1c(C)nc2c(c1N)C(=O)C(=O)N2CCc1ccc(OC)c(OC)c1,75.5%,57.6%,89.1%,57.5%,70.8%,74%,60.2%,55.5%,75.1%,57.3%
COc1ccc(Nc2nccc(Nc3ccc4[nH]ncc4c3)n2)cc1,29.8%,50.9%,43.4%,15.9%,19.3%,29.2%,38.3%,36.5%,-1.69% (active),1.45% (active)
O=C1c2c(c3c4cc(F)ccc4oc3c3[nH]c4ccccc4c23)C(=O)N1O,78%,62.3%,28.1%,8.37% (active),102%,0.963% (active),16.9%,-6.56% (active),5.67% (active),-22.5% (active)
CC1(C)CC[C@]2(CO)CC[C@]3(C)C(=CC[C@@H]4[C@@]5(C)CCNCC(C)(C)[C@@H]5CC[C@]43C)[C@@H]2C1,53.7%,97.5%,80.5%,75.3%,95%,88%,67.3%,84.2%,73.8%,49.3%
CCN1CCN(c2nc(NNC(=O)c3ccc(OC)cc3)nc(N3CCN(C(c4ccccc4)c4ccccc4)CC3)n2)CC1,78%,82.6%,45.7%,61.2%,49.5%,34%,24%,60.1%,43.8%,16.3%
O=C1C(Nc2ccc(Br)cc2)=C(I)C(=O)c2ncccc21,79.2%,77.6%,1.34% (active),-38.4% (active),70.7%,-20.1% (active),18.6%,96%,8.63% (active),-2.02% (active)
CC(=O)/C(Br)=C/c1ccc(Br)o1,99.2%,105%,73.5%,52.7%,71.5%,60.1%,26.1%,105%,-31% (active),-15.4% (active)
CCCCC#Cc1c(I)n(C2OC(CO[Si](C)(C)C(C)(C)C)C3OC(C)(C)OC32)c(=O)[nH]c1=O (stereo not given),55.6%,92.2%,85.1%,56.1%,68.9%,72.5%,74.4%,99.1%,8.63% (active),4.72% (active)
CC1(C)CC[C@]2(CO)CC[C@]3(C)[C@H](CC[C@@H]4[C@@]5(C)CC[C@H](O)C(C)(C)[C@@H]5CC[C@]43C)[C@H]2[C@H]1O,104%,106%,65.6%,114%,58.7%,77.2%,99.9%,91.5%,98.5%,86.3%
CCCCCCCCOC(=O)c1c(C)[nH]c(/C=C2\N=C(c3ccc[nH]3)C=C2OC)c1C,-70.3% (active),27.8%,11.7%,-52.1% (active),9.67% (active),-18.9% (active),-13.2% (active),-7.97% (active),17.7%,4.33% (active)
CCCCCCC/C=N/NC(=O)c1ccc(-n2cc(-c3ccccc3)nn2)cc1,98.9%,90.5%,93.4%,71%,110%,79.1%,75.8%,90.1%,86.3%,85.9%
CCCCC/C=C/CCC(=O)N[C@H]1[C@H](Oc2c3cc4cc2Oc2ccc(cc2Cl)[C@@H](O[C@@H]2O[C@H](CO)[C@@H](O)[C@H](O)[C@H]2NC(C)=O)[C@@H]2NC(=O)[C@H](NC(=O)[C@@H]4NC(=O)[C@H]4NC(=O)[C@@H](Cc5ccc(c(Cl)c5)O3)NC(=O)[C@@H](N)c3ccc(O)c(c3)Oc3cc(O)cc4c3)c3ccc(O)c(c3)-c3c(O[C@H]4O[C@H](CO)[C@@H](O)[C@H](O)[C@@H]4O)cc(O)cc3[C@H](C(=O)O)NC2=O)O[C@H](CO)[C@H](O)[C@@H]1O,112%,96.4%,94.7%,82%,112%,103%,84.1%,102%,113%,101%

# Source: PubChem BioAssay (NCI)
